Rows were chosen to be rich in hits. Some 3.4% of all compounds tested hit in one or more screens of this group.
FBW7 act: human FBW7 E3 ligase activation, primary screen; AlphaScreen FBW7–phospho-cyclin E peptide binding, activator screen; Q969H0; 650,000 compounds, 0.13% hits; normalized activity (activation), % at 26.1 µM; in the data active = normalized activity above about 1.9%;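 note: purified mutant Fbw7 with reduced substrate affinity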
MITF primary: inhibitors of human MITF; O75030; AlphaScreen MITF homodimerization, bead proximity signal; inhibition, % at 2.6 µM; 650,000 compounds, 0.91% hits; AID 1259374; in the data active = inhibition above about 50%;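 note: 0% = vehicle wells with protein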
TEAD-YAP inh: TEAD-YAP interaction inhibition; HEK-TIYL cells, TEAD-Gal4/YAP UAS-luciferase luminescence; inhibition, % at 9.12 µM; 640,000 compounds, 1.4% hits; in the data active = inhibition above about 32%;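 note: 0% = median of test compound wells and 100% = reference inhibitor wells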
GPR151 ag: activators of human GPR151; Q8TDV0; 650,000 compounds, 1% hits; activation, % at 11.2 µM; PathHunter beta-arrestin GPR151 cells, luminescence; AID 1508602; in the data active = activation above about 4.9%;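 note: 0% = median of compound wells and 100% = cells with positive control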
Target sequence (Q8TDV0 whole entry, looked up): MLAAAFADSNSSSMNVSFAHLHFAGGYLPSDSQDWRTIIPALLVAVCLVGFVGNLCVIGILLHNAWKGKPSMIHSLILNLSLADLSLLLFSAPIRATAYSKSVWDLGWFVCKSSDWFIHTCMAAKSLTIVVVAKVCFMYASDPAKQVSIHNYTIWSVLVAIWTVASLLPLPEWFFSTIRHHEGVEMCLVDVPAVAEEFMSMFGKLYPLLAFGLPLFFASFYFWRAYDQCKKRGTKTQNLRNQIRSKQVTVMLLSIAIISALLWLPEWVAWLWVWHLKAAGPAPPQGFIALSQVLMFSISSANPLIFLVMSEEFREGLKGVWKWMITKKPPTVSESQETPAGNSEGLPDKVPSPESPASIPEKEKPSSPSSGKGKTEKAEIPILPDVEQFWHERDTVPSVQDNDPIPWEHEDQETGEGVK
* marks the source's active call; other numbers are inactive results.

Screening COc1ccc(CNC(=O)N2CCC(c3nnc(C(C)C)o3)CC2)cc1OC returned FBW7 act 2.5*, MITF primary -3.5, TEAD-YAP inh 0.0 and GPR151 ag -0.2.
Screening Cc1nnc(SCC(=O)Nc2ccc(Cl)c(Cl)c2)n1N returned FBW7 act 1.1, MITF primary 10.7, TEAD-YAP inh 15.8 and GPR151 ag 0.4.
`CCC(C)NC(=O)Cn1ncc2c(Cl)cccc21` (stereo unspecified) gave FBW7 act 0.1, MITF primary -1.6, TEAD-YAP inh 0.7 and GPR151 ag -1.7.
For COc1cccc(OC)c1C(=O)Nc1c(C)n(C)n(-c2ccccc2)c1=O the results were FBW7 act 0.0, MITF primary -5.1, TEAD-YAP inh 2.3 and GPR151 ag 2.1.
`COc1ccc(C(=O)Nc2nnc(-c3ccccn3)o2)c(OC)c1` gave FBW7 act -0.1, MITF primary 23.5, TEAD-YAP inh -41.9 and GPR151 ag -3.0.
For Cc1ccccc1OCC(=O)NNC1=C(C(=O)C(F)(F)F)CCC1 the results were FBW7 act 0.0, MITF primary 8.2, TEAD-YAP inh 1.0 and GPR151 ag 1.1.
Screening CC(C)(C)C1(C)OC(=O)C(=Cc2ccc(Br)o2)C(=O)O1 (stereo unspecified) returned FBW7 act -0.2, MITF primary 69.0*, TEAD-YAP inh -11.3 and GPR151 ag -0.3.
`O=C(CSc1ccc(-c2ccccn2)nn1)Nc1ccc(Br)cc1` gave FBW7 act -0.1, MITF primary 4.3, TEAD-YAP inh -6.4 and GPR151 ag 0.5.
CCOC(=O)c1sc2nc(SCC(=O)c3ccccc3)n(Cc3ccc(Cl)cc3)c(=O)c2c1C was read as FBW7 act -0.1, MITF primary 0.4, TEAD-YAP inh -8.5 and GPR151 ag -0.7.
Screening Cc1ncc(CO)c(/C=N/NC(=O)c2cc3c(s2)CCCC3)c1O returned FBW7 act -0.8, MITF primary 28.7, TEAD-YAP inh 40.4* and GPR151 ag -0.5.
For O=C(Nc1ccccc1C(F)(F)F)c1ccc(CN2CCN(c3ccccc3)CC2)cc1 the results were FBW7 act 0.4, MITF primary 0.6, TEAD-YAP inh 47.3* and GPR151 ag -0.6.
Cn1cccc1/C=C1\CS/C(=C\c2cccn2C)C1=O was read as FBW7 act -0.5, MITF primary 67.9*, TEAD-YAP inh -10.8 and GPR151 ag 0.9.
For O=C1c2c(O)cc(O)cc2O[C@H](c2ccc(O)c(O)c2)[C@H]1O the results were FBW7 act -0.2, MITF primary -0.5, TEAD-YAP inh -12.6 and GPR151 ag 1.2.
Screening COc1ccc(Nc2c(-c3ccccc3)c(=O)c2=O)cc1Cl returned FBW7 act -0.2, MITF primary 98.5*, TEAD-YAP inh 54.8* and GPR151 ag 1.2.
For COc1ccc(-c2c(C#N)c(N)nc3sc(C(=O)c4ccc(Cl)cc4)c(N)c23)cc1OC the results were FBW7 act 0.0, MITF primary 9.3, TEAD-YAP inh 8.1 and GPR151 ag -0.8.
`NC(=O)CSc1nc2sc3c(c2c(=O)n1-c1cccc2ccccc12)CCCC3` gave FBW7 act 0.1, MITF primary 2.0, TEAD-YAP inh 37.6* and GPR151 ag 0.3.
For CC(C)Oc1ccc(OCCn2cnc3c(N)ncnc32)cc1 the results were FBW7 act 0.3, MITF primary 12.9, TEAD-YAP inh -21.1 and GPR151 ag -2.7.
For Cc1ccc(C(=O)n2c(N)nc3ccccc32)cc1 the results were FBW7 act -0.3, MITF primary -4.7, TEAD-YAP inh 90.7* and GPR151 ag -8.1.
COc1ccccc1N(CC(=O)NC(C(C)C)C(C)C)S(C)(=O)=O was read as FBW7 act -0.1, MITF primary -7.7, TEAD-YAP inh -2.7 and GPR151 ag -0.1.
For O=C(NC1CCN(Cc2ccccc2)CC1)c1ccc(Cn2nnc3ccccc3c2=O)cc1 the results were FBW7 act 0.0, MITF primary 3.9, TEAD-YAP inh 34.9* and GPR151 ag -1.5.
`CC1CCc2nc(NC(=O)c3ccco3)sc2C1` (stereo unspecified) gave FBW7 act 0.1, MITF primary -4.3, TEAD-YAP inh 73.9* and GPR151 ag -6.5.
`CC(=O)c1c(C)n(-c2ccc(N(C)C)cc2)c2ccc(O)cc12` gave FBW7 act -0.1, MITF primary 5.1, TEAD-YAP inh 40.2* and GPR151 ag -0.1.
Screening COc1cc2ccccc2cc1C(=O)Nc1ccc2oc(-c3ccc(C(C)(C)C)cc3)nc2c1 returned FBW7 act -0.1, MITF primary -9.1, TEAD-YAP inh -1.9 and GPR151 ag -0.9.
For C=C(C)CN(CC)Cc1cc(Cl)ccc1O the results were FBW7 act 0.2, MITF primary -6.0, TEAD-YAP inh 2.8 and GPR151 ag 2.1.
For COc1ccc(N2C(=O)/C(=C\C=C\c3ccco3)C(=O)NC2=S)cc1 the results were FBW7 act -0.2, MITF primary 76.5*, TEAD-YAP inh -1.4 and GPR151 ag -1.4.
Screening Cc1cccc(NS(=O)(=O)c2cc(Br)cc3c2N(C(=O)C2CC2)CC3)c1 returned FBW7 act 0.0, MITF primary 0.2, TEAD-YAP inh 70.9* and GPR151 ag 1.4.
For CC(=O)Nc1ccc(-c2nc3cccnc3s2)cc1 the results were FBW7 act -0.1, MITF primary 12.4, TEAD-YAP inh 47.0* and GPR151 ag -3.6.
`COCCCNCCCOc1c(C)cccc1C(C)(C)C` gave FBW7 act -0.1, MITF primary 34.2, TEAD-YAP inh 1.9 and GPR151 ag -0.5.
For CC(C)CNS(=O)(=O)c1cccc(C(=O)O)c1 the results were FBW7 act -0.1, MITF primary 0.8, TEAD-YAP inh -6.0 and GPR151 ag -0.5.
For CCCCN1CCN(c2ccc(C(F)(F)F)cn2)C1=O the results were FBW7 act 0.2, MITF primary 4.8, TEAD-YAP inh -27.5 and GPR151 ag 4.8.
For CC1=C(C(=O)Nc2ccc(Br)cn2)C(c2cccs2)C2=C(CC(C)(C)CC2=O)N1 (stereo unspecified) the results were FBW7 act 0.1, MITF primary -0.5, TEAD-YAP inh 35.3* and GPR151 ag 0.0.
For O=C(Nc1ccccc1)c1cccc(Br)c1 the results were FBW7 act 0.0, MITF primary 14.3, TEAD-YAP inh -25.1 and GPR151 ag 0.5.

Assay outcomes (PubChem)
